Reference: PubChem BioAssay (NCI)
The panel holds about 83,000 compounds, 20% with a hit somewhere; the sample as a whole holds those more often.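 Activity criterion: percent growth below 10, measured after cells in 96-well plates were exposed to a single compound concentration for 48 hours.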 A number with no mark means an inactive call. Calls of active or inactive are those of the source.

Assays:
Assay in all cases: NCI-60 one-dose screen, 48 h (100 = growth as untreated, 0 = no growth, -100 = all killed)
Conditions in all cases: 10 µM unless noted
NCI-H23 lung = system: NCI-H23 lung
NCI-H226 lung = system: NCI-H226 lung
NCI-H322M lung = system: NCI-H322M lung
HOP-62 NSCLC = system: HOP-62 NSCLC
NCI-H460 lung = system: NCI-H460 lung
HOP-92 NSCLC = system: HOP-92 NSCLC
NCI-H522 lung = system: NCI-H522 lung
A549/ATCC NSCLC = system: A549/ATCC NSCLC
786-0 renal = system: 786-0 renal
COLO 205 colon = system: COLO 205 colon
DU-145 prostate = system: DU-145 prostate
K-562 leukemia = system: K-562 leukemia
MALME-3M melanoma = system: MALME-3M melanoma
MDA-MB-231 breast = system: MDA-MB-231 breast
RXF 393 renal = system: RXF 393 renal
SF-268 CNS = system: SF-268 CNS
SF-295 CNS = system: SF-295 CNS
SF-539 CNS = system: SF-539 CNS
UACC-257 melanoma = system: UACC-257 melanoma
M14 melanoma = system: M14 melanoma

| Structure (SMILES) | growth (NCI-H23 lung) | growth (NCI-H226 lung) [%] | growth (NCI-H322M lung) [%] | growth (HOP-62 NSCLC) [%] | growth (NCI-H460 lung) | growth (HOP-92 NSCLC) | growth (NCI-H522 lung) | growth (A549/ATCC NSCLC) | growth (786-0 renal) | growth (COLO 205 colon) | growth (DU-145 prostate) [%] | growth (K-562 leukemia) | growth (MALME-3M melanoma) | growth (MDA-MB-231 breast) [%] | growth (RXF 393 renal) | growth (SF-268 CNS) | growth (SF-295 CNS) [%] | growth (SF-539 CNS) [%] | growth (UACC-257 melanoma) [%] | growth (M14 melanoma) |
| --- | --- | --- | --- | --- | --- | --- | --- | --- | --- | --- | --- | --- | --- | --- | --- | --- | --- | --- | --- | --- |
| C[C@]12CC[C@H]3[C@@H](CC4SC(N)=NC45C/C(=N/NC(N)=O)CC[C@]35C)[C@@H]1CCC2=O (stereo not given in full) | -44.3% (active) | 108 | 52.4 | 75.5 | -38.7% (active) | 46.6% | -18.6% (active) | 0.923% (active) | -9.65% (active) | 35% | 31.1 | -38.5% (active) | 3.07% (active) | 35.2 | 7.08% (active) | -6.41% (active) | 45.7 | 87.2 | 105 | -51.1% (active) |
| O=C(Nc1ccc([N+](=O)[O-])cc1)C(Cl)(Cl)Cl | 96.5% | 97.8 | 90.1 | 96.9 | 104% | 88% | 106% | 94% | 96.6% | 107% | 96.7 | 98.2% | 97.6% | 95 | 116% | 97.6% | 96.9 | 94.2 | 96.7 | 94.1% |
| O=C(Nc1ccc(O)cc1)C(Cl)(Cl)Cl | 101% | 101 | 102 | 104 | 105% | 105% | 91.2% | 98.4% | 95.2% | 102% | 108 | 98.2% | 96.8% | 98.4 | 107% | 101% | 99.8 | 93.1 | 90.2 | 91.2% |
| Clc1cccc(N2COOC3(OOC2)C2CC4CC(C2)CC3C4)c1 | 49% | 96.2 | 99.6 | 73 | 87.2% | -7.89% (active) | 2.67% (active) | 76% | 7.65% (active) | 111% | 89.6 | 66.2% | 73.5% | 98.9 | 92.1% | 83.8% | 86.1 | 73.3 | 98 | 93.8% |
| Cc1cc(-c2nc3cc(F)ccc3[se]2)cc(F)c1N | 59.5% | 34.9 | 83.8 | 71.2 | 23.1% | 79.2% | 83.1% | 66.9% | 103% | 52.4% | 98.4 | 95.8% | 84.9% | 63.5 | 120% | 101% | 99.7 | 94.7 | 98.5 | 90.3% |
| Clc1ccc(CSC(Cn2ccnc2)c2ccc(Cl)cc2Cl)cc1 (stereo not given) | 27.1% | 52.2 | 63.3 | 52.6 | 23.2% | -4.58% (active) | 34.6% | 27.5% | 34.2% | -55.2% (active) | 68.3 | 10.2% | 21% | 64.7 | 15.3% | 50.2% | 10.7 | 44.4 | 23.1 | 29.7% |
| COc1cc(C=Nc2cccc(Br)c2)ccc1N(CCCl)CCCl | 72.7% | 75.2 | 132 | 89 | 21.9% | 74.8% | -81.5% (active) | 64.9% | 94.4% | 78.5% | 87.6 | 88.4% | 128% | 91.2 | 2.86% (active) | 80.3% | 44.4 | 67.9 | 96.6 | 94% |
| CC1(C)N=C(N)N=C(N)N1c1ccc(OCCCNC(=O)Nc2ccc(S(=O)(=O)F)cc2)c(Cl)c1 | 27.3% | 40.1 | 52.5 | 49 | 14.4% | 78.6% | 21.5% | 18% | 27.5% | 31.5% | 32.4 | 25.2% | 55.2% | 65.1 | 49.4% | 32.3% | 21.7 | 16.5 | 26.4 | 35.3% |
